From paper PMC7862700, “An all-to-all approach to the identification of sequence-specific readers for epigenetic DNA modifications on cytosine” come the findings set out here.

What all share (assay): DAPPL (digital affinity profiling via proximity ligation, sequencing); 10 mM Tris-HCl pH 7.5, 50 mM NaCl, 1 mM DTT, 4% glycerol, room temperature, 30 min; GST-TFs on glutathione beads, 16-mer random dsDNA library, 0.1% formaldehyde crosslink after washing; high values mean tight binding
Holding throughout (details): protein: recombinant; tags: N-terminal GST; dsDNA, one strand shown

In one assay the target is T1, FEV (Homo sapiens, UniProt Q99581 1-238).
T1 sequence: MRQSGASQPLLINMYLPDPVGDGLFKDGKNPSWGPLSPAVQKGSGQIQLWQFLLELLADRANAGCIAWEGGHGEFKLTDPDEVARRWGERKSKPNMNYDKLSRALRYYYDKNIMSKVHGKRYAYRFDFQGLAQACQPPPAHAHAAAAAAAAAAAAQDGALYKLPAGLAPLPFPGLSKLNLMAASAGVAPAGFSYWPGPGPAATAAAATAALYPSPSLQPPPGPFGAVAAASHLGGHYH
The procedure, abridged: (§1)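 Beads coated with glutathione captured GST-fused human transcription factors that had been expressed in yeast, and the factors were then given DNA barcodes and pooled with a tag-only sample. The pools were incubated with 200 nmole of a random double-stranded 16-mer DNA library in Tris/NaCl/DTT/glycerol buffer for 30 min at room temperature, washed, crosslinked with 0.1% formaldehyde and proximity-ligated with BsaI/T4 ligase at 37 °C for 1 h. PCR amplification and Illumina NextSeq500 sequencing came last. Binding signal is each hexamer's read frequency for a factor divided by its frequency for the tag-only sample.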

Another assay addresses ETV5 (Homo sapiens, UniProt P41161 1-510). Put shortly:
as §1

The target in a further assay is T2, SPIC (Homo sapiens, UniProt Q8N5J4 1-248).
T2 sequence: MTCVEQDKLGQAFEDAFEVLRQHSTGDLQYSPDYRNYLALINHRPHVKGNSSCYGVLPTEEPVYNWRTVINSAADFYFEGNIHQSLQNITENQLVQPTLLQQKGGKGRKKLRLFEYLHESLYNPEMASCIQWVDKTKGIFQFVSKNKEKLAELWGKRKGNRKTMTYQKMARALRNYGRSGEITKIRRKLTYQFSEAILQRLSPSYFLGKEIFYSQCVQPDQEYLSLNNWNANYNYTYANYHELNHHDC
The procedure, abridged:
as §1

In a further assay the target is ELF4 (Homo sapiens, UniProt Q99607 1-663). The procedure, abridged: as §1
A further assay addresses T3, ELK4 (Homo sapiens, UniProt P28324-2 1-405).
T3 sequence: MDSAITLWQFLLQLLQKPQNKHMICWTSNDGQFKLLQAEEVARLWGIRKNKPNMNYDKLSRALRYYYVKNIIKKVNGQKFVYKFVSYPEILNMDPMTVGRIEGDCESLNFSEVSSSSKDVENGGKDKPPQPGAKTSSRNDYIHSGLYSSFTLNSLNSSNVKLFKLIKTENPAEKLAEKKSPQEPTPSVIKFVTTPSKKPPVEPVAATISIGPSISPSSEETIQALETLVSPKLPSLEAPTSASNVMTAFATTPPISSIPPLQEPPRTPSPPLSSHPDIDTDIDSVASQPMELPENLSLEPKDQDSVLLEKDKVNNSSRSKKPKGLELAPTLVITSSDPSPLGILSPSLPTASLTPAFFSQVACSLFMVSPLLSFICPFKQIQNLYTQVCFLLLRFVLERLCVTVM
Put shortly: as §1

The target of another assay is T4, ELF3 (Homo sapiens, UniProt P78545 1-371).
T4 sequence: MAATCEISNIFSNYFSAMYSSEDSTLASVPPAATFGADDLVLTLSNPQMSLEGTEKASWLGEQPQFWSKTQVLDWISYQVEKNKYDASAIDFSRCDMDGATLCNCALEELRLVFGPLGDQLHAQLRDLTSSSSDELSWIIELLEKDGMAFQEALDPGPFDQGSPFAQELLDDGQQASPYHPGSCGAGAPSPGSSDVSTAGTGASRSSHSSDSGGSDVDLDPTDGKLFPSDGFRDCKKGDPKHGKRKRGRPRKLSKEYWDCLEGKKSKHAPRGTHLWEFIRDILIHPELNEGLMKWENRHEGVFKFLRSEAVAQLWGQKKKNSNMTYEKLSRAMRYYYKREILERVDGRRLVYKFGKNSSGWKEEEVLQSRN
The procedure, abridged:
as §1

For another assay, the target named is ETV1 (Homo sapiens, UniProt P50549 1-477). The procedure, abridged:
as §1

Another assay has as its target T5, ETV2 (Homo sapiens, UniProt O00321 1-342).
T5 sequence: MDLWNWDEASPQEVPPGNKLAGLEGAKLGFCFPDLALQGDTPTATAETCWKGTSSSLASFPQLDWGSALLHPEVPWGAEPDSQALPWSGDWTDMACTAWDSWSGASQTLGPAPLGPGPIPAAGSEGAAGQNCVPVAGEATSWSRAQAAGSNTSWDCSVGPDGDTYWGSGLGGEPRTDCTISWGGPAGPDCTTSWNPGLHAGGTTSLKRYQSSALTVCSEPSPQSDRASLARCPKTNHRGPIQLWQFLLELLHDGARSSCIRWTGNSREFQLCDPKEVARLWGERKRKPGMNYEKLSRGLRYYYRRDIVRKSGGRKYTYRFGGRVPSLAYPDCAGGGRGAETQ
Put shortly:
as §1

ELF4, sequence (Q99607 whole entry): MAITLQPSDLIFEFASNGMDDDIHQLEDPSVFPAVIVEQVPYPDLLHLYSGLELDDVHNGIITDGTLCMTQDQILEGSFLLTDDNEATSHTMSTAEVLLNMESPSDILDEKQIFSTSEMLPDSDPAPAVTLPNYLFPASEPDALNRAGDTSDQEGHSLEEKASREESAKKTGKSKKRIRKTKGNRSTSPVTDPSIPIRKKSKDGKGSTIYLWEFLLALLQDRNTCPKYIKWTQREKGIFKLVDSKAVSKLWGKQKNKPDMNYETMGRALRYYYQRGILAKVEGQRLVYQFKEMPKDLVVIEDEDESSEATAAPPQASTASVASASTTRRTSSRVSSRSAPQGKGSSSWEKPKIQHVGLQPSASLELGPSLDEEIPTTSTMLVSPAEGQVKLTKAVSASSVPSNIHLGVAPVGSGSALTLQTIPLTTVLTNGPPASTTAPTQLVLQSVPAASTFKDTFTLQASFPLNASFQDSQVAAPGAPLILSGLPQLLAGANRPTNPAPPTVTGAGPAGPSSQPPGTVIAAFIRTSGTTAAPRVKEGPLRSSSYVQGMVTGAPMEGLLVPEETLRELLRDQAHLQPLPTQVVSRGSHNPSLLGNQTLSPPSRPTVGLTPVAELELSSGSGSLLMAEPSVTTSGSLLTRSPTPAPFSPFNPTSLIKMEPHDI
ETV1, sequence (P50549 whole entry): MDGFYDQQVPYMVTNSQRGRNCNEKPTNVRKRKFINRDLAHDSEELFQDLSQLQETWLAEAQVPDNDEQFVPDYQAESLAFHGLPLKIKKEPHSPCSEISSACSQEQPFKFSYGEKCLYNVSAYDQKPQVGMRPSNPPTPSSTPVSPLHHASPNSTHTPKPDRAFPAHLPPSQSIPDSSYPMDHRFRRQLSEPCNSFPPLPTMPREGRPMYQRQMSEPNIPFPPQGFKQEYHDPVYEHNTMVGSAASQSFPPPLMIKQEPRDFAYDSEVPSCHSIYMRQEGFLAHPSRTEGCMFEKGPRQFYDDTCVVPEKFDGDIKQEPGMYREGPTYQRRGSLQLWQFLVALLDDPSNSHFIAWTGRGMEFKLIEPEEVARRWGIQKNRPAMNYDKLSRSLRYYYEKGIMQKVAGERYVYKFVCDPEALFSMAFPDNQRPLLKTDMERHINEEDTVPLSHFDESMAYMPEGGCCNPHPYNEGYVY
ETV5, sequence (P41161 whole entry): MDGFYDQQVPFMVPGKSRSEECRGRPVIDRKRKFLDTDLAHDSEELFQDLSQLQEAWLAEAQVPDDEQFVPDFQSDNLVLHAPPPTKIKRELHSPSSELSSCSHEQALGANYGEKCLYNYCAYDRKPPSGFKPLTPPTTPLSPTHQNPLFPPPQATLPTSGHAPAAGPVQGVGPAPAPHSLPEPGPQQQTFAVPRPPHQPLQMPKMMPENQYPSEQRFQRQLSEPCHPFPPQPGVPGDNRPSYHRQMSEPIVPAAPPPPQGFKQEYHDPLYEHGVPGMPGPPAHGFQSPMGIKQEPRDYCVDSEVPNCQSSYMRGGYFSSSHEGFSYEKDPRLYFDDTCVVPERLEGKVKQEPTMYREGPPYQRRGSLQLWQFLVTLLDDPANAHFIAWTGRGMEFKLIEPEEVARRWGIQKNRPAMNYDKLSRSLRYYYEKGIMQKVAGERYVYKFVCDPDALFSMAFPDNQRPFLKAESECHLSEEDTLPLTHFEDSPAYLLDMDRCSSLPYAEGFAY

With ACAATG, the binding signal was 1.08 fold enrichment (6-mer frequency, TF over GST control) with FEV; 1.11 fold enrichment (6-mer frequency, TF over GST control) with ETV5; 1.08 fold enrichment (6-mer frequency, TF over GST control) in the assay with SPIC; 1.13 fold enrichment (6-mer frequency, TF over GST control) in the assay with ELF4; 1.16 fold enrichment (6-mer frequency, TF over GST control) with ELK4; 1.17 fold enrichment (6-mer frequency, TF over GST control) with ELF3. The binding signal with ETV1 is 1.07 fold enrichment (6-mer frequency, TF over GST control).

For GATATG, the binding signal in the assay with FEV was 1.08 fold enrichment (6-mer frequency, TF over GST control); with ETV5 it was 1.1 fold enrichment (6-mer frequency, TF over GST control); with SPIC it was 1.23 fold enrichment (6-mer frequency, TF over GST control); with ELF4, 1.11 fold enrichment (6-mer frequency, TF over GST control); with ELK4, 1.07 fold enrichment (6-mer frequency, TF over GST control); with ELF3, 1.08 fold enrichment (6-mer frequency, TF over GST control). In the assay with ETV1, the binding signal was 1.03 fold enrichment (6-mer frequency, TF over GST control).

Turning to ATGTCA, the binding signal with FEV was 1.03 fold enrichment (6-mer frequency, TF over GST control); in the assay with ETV5, 1.08 fold enrichment (6-mer frequency, TF over GST control); with SPIC, 1.21 fold enrichment (6-mer frequency, TF over GST control); with ELF4, 1.19 fold enrichment (6-mer frequency, TF over GST control); in the assay with ELK4 it was 1.14 fold enrichment (6-mer frequency, TF over GST control); with ELF3 it was 1.28 fold enrichment (6-mer frequency, TF over GST control). Moreover, the binding signal in the assay with ETV1 is 1.11 fold enrichment (6-mer frequency, TF over GST control).

With GCCCAT, the binding signal with FEV is 1.09 fold enrichment (6-mer frequency, TF over GST control); with ETV5, 1.03 fold enrichment (6-mer frequency, TF over GST control); with SPIC it was 1.12 fold enrichment (6-mer frequency, TF over GST control); in the assay with ELF4 it was 1.07 fold enrichment (6-mer frequency, TF over GST control); with ELK4, 1.23 fold enrichment (6-mer frequency, TF over GST control); with ETV2, 1.01 fold enrichment (6-mer frequency, TF over GST control).

GCGCCC: the binding signal was 1.08 fold enrichment (6-mer frequency, TF over GST control) with FEV; 1.04 fold enrichment (6-mer frequency, TF over GST control) in the assay with ETV5; 1.01 fold enrichment (6-mer frequency, TF over GST control) in the assay with SPIC; 1.19 fold enrichment (6-mer frequency, TF over GST control) with ELF4; 1.02 fold enrichment (6-mer frequency, TF over GST control) in the assay with ELK4; 1.02 fold enrichment (6-mer frequency, TF over GST control) with ETV2. The binding signal in the assay with ETV1 is 1.05 fold enrichment (6-mer frequency, TF over GST control).

Consider CCAATG, for which the binding signal was 1.1 fold enrichment (6-mer frequency, TF over GST control) with FEV; 1.03 fold enrichment (6-mer frequency, TF over GST control) with ETV5; 1.03 fold enrichment (6-mer frequency, TF over GST control) in the assay with SPIC; 1.13 fold enrichment (6-mer frequency, TF over GST control) in the assay with ELF4; 1.13 fold enrichment (6-mer frequency, TF over GST control) with ELK4; 1.05 fold enrichment (6-mer frequency, TF over GST control) with ELF3. Besides, the binding signal in the assay with ETV1 is 1.06 fold enrichment (6-mer frequency, TF over GST control).

With GTACTC, the binding signal in the assay with FEV was 1.11 fold enrichment (6-mer frequency, TF over GST control); with ETV5 it was 1.19 fold enrichment (6-mer frequency, TF over GST control); with SPIC, 1.06 fold enrichment (6-mer frequency, TF over GST control); in the assay with ELF4 it was 1.12 fold enrichment (6-mer frequency, TF over GST control); in the assay with ELK4, 1.03 fold enrichment (6-mer frequency, TF over GST control); in the assay with ELF3, 1.07 fold enrichment (6-mer frequency, TF over GST control). Moreover, the binding signal with ETV1 is 1.1 fold enrichment (6-mer frequency, TF over GST control).

As to ACCCTG, the binding signal with FEV is 1.02 fold enrichment (6-mer frequency, TF over GST control); with ETV5, 1.01 fold enrichment (6-mer frequency, TF over GST control); with SPIC it was 1.1 fold enrichment (6-mer frequency, TF over GST control); in the assay with ELF4, 1.16 fold enrichment (6-mer frequency, TF over GST control); with ELK4, 1.18 fold enrichment (6-mer frequency, TF over GST control); with ETV2 it was 1.05 fold enrichment (6-mer frequency, TF over GST control). Besides, the binding signal with ETV1 was 1.09 fold enrichment (6-mer frequency, TF over GST control).

Turning to GTTTGG, the binding signal was 1.06 fold enrichment (6-mer frequency, TF over GST control) in the assay with FEV; 1.03 fold enrichment (6-mer frequency, TF over GST control) with ETV5; 1.24 fold enrichment (6-mer frequency, TF over GST control) with SPIC; 1.03 fold enrichment (6-mer frequency, TF over GST control) with ELF4; 1.08 fold enrichment (6-mer frequency, TF over GST control) with ELK4; 1.06 fold enrichment (6-mer frequency, TF over GST control) in the assay with ETV2. The binding signal in the assay with ETV1 was 1.07 fold enrichment (6-mer frequency, TF over GST control).

As to AAGTTG, the binding signal with FEV is 1.05 fold enrichment (6-mer frequency, TF over GST control); with ETV5, 1.16 fold enrichment (6-mer frequency, TF over GST control); with SPIC, 1.08 fold enrichment (6-mer frequency, TF over GST control); in the assay with ELF4, 1.14 fold enrichment (6-mer frequency, TF over GST control); with ELK4 it was 1.12 fold enrichment (6-mer frequency, TF over GST control); with ELF3, 1.12 fold enrichment (6-mer frequency, TF over GST control). The binding signal with ETV1 is 1.02 fold enrichment (6-mer frequency, TF over GST control).
